The campaign covered roughly 5,500 compounds. About 2,000 (36%) were called active. About 18% were inconclusive and are not listed. The list shows a part of the results. A number with no mark means an inactive call. Cut-off read from the data, not from the text of the source: active = normalized growth mostly below about 0.91 (no sharp cut-off); inconclusive = no clear call, values can overlap the other calls; inactive = mostly above about 0.92.
Test: chemical genetic growth profiling, strain panel (AID 1159580);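 note: tested at 20 µM; growth read once vehicle control cultures reached saturation at 30 °C; 1 = growth at the plate median or of vehicle wells; lower values mean less growth of the strain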
Settings: growth OD
[1] = S. cerevisiae deletion strains, locus YDL101C, strain DUN1, hits give low values
[2] = S. cerevisiae deletion strains, locus YHR030C, strain SLT2, hits give low values
[3] = S. cerevisiae deletion strains, locus YHR079C, strain IRE1, hits give low values
[4] = S. cerevisiae deletion strains, locus YJL095W, strain BCK1, hits give low values
[5] = S. cerevisiae deletion strains, locus YJR066W, strain TOR1, hits give low values
[6] = S. cerevisiae deletion strains, locus YLR113W, strain HOG1, hits give low values
[7] = S. cerevisiae deletion strains, locus YNL183C, strain NPR1, hits give low values
[8] = S. cerevisiae deletion strains, locus YOR231W, strain MKK1, hits give low values
[9] = S. cerevisiae deletion strains, locus YPL256C, strain CLN2, hits give low values

For `N/C(=N/OC(=O)Nc1ccccc1)c1ccc(C2SCCS2)cc1`, the normalized growth (S. cerevisiae deletion strains, locus YAL013W, strain DEP1, hits give low values) was 0.889 (active), the normalized growth (S. cerevisiae deletion strains, locus YBR229C, strain ROT2, hits give low values) was 0.892 (active) and the normalized growth [1] was 0.753 (active). For the same molecule, the normalized growth (S. cerevisiae deletion strains, locus YDL134C, strain PPH21, hits give low values) was 0.972, the normalized growth (S. cerevisiae deletion strains, locus YDR150W, strain NUM1, hits give low values) was 0.851 and the normalized growth (S. cerevisiae deletion strains, locus YEL061C, strain CIN8, hits give low values) was 0.833 (active). For the same molecule, the normalized growth (S. cerevisiae deletion strains, locus YGR078C, strain PAC10, hits give low values) was 0.879 (active), the normalized growth (S. cerevisiae deletion strains, locus YGR229C, strain SMI1, hits give low values) was 1.01 and the normalized growth [2] was 0.343 (active). The normalized growth (S. cerevisiae deletion strains, locus YHR087W, strain rtc3, hits give low values) was 0.829 (active), the normalized growth (S. cerevisiae deletion strains, locus YJR043C, strain POL32, hits give low values) was 0.89 (active) and the normalized growth (S. cerevisiae deletion strains, locus YJR075W, strain HOC1, hits give low values) was 0.772 (active). The normalized growth (S. cerevisiae deletion strains, locus YKL190W, strain CNB1, hits give low values) was 0.924 (active), the normalized growth (S. cerevisiae deletion strains, locus YLR039C, strain RIC1, hits give low values) was 0.767 (active) and the normalized growth (S. cerevisiae deletion strains, locus YLR085C, strain ARP6, hits give low values) was 0.39 (active). The normalized growth (S. cerevisiae deletion strains, locus YLR262C, strain YPT6, hits give low values) was 0.759 (active), the normalized growth (S. cerevisiae deletion strains, locus YML094W, strain GIM5, hits give low values) was 0.801 (active) and the normalized growth (S. cerevisiae deletion strains, locus YMR219W, strain ESC1, hits give low values) was 0.884 (active). For the same molecule, the normalized growth (S. cerevisiae deletion strains, locus YMR263W, strain SAP30, hits give low values) was 0.87 (active), the normalized growth (S. cerevisiae deletion strains, locus YMR307W, strain GAS1, hits give low values) was 0.557 (active) and the normalized growth (S. cerevisiae deletion strains, locus YNL153C, strain GIM3, hits give low values) was 0.652 (active). The normalized growth (S. cerevisiae deletion strains, locus YNL298W, strain CLA4 (second series), hits give low values) was 0.797 (active), the normalized growth (S. cerevisiae deletion strains, locus YNL322C, strain KRE1, hits give low values) was 0.991 and the normalized growth (S. cerevisiae deletion strains, locus YNR030W, strain Alg12, hits give low values) was 0.81 (active). For the same molecule, the normalized growth (S. cerevisiae deletion strains, locus YPL055C, strain LGE1, hits give low values) was 0.694 (active), the normalized growth (S. cerevisiae deletion strains, locus YPR135W, strain CTF4, hits give low values) was 0.436 (active) and the normalized growth (S. cerevisiae strains, strain wild type, hits give low values) was 0.988.
`O=C(Nc1ccccc1)OCC(CN1CCCCC1)OC(=O)Nc1ccccc1` (stereo unspecified) showed a normalized growth [2] of 1, a normalized growth [3] of 1.03 and a normalized growth [4] of 1. For the same molecule, the normalized growth [5] was 0.925, the normalized growth [6] was 1.01 and the normalized growth [7] was 0.949. For the same molecule, the normalized growth [8] was 1.01 and the normalized growth [9] was 0.988.
`N/C(=N/O)c1ccc(Oc2ccc(C3SCCS3)cc2)c([N+](=O)[O-])c1` showed a normalized growth (S. cerevisiae deletion strains, locus YAR019C, strain CDC15, hits give low values) of 1.01, a normalized growth (S. cerevisiae deletion strains, locus YBL105C, strain PKC1, hits give low values) of 0.992 and a normalized growth (S. cerevisiae deletion strains, locus YBR135W, strain CKS1, hits give low values) of 0.979. It also gave a normalized growth (S. cerevisiae deletion strains, locus YBR136W, strain MEC1, hits give low values) of 1.01, a normalized growth (S. cerevisiae deletion strains, locus YBR160W, strain CDC28, hits give low values) of 0.997 and a normalized growth (S. cerevisiae deletion strains, locus YDL017W, strain CDC7, hits give low values) of 0.992. It also gave a normalized growth (S. cerevisiae deletion strains, locus YDL028C, strain MPS1, hits give low values) of 1.01, a normalized growth [1] of 0.991 and a normalized growth (S. cerevisiae deletion strains, locus YDL108W, strain KIN28, hits give low values) of 0.99. For the same molecule, the normalized growth (S. cerevisiae deletion strains, locus YDL132W, strain cdc53, hits give low values) was 0.973, the normalized growth (S. cerevisiae deletion strains, locus YDL214C, strain PRR2, hits give low values) was 0.992 and the normalized growth (S. cerevisiae deletion strains, locus YDR052C, strain DBF4, hits give low values) was 0.992. It also gave a normalized growth (S. cerevisiae deletion strains, locus YDR054C, strain cdc34, hits give low values) of 0.988, a normalized growth (S. cerevisiae deletion strains, locus YDR226W, strain ADK1, hits give low values) of 0.998 and a normalized growth (S. cerevisiae deletion strains, locus YDR477W, strain SNF1, hits give low values) of 1.01. It also gave a normalized growth (S. cerevisiae deletion strains, locus YER123W, strain YCK3, hits give low values) of 1.01, a normalized growth (S. cerevisiae deletion strains, locus YER133W, strain GLC7, hits give low values) of 0.994 and a normalized growth (S. cerevisiae deletion strains, locus YFL009W, strain cdc4, hits give low values) of 0.992. The normalized growth (S. cerevisiae deletion strains, locus YFL029C, strain CAK1, hits give low values) was 1, the normalized growth (S. cerevisiae deletion strains, locus YFR003C, strain YPI1, hits give low values) was 0.985 and the normalized growth (S. cerevisiae deletion strains, locus YFR019W, strain FAB1, hits give low values) was 1.02. The normalized growth (S. cerevisiae deletion strains, locus YFR028C, strain CDC14, hits give low values) was 1, the normalized growth (S. cerevisiae deletion strains, locus YGR040W, strain KSS1, hits give low values) was 1 and the normalized growth (S. cerevisiae deletion strains, locus YGR052W, strain FMP48, hits give low values) was 1.07. It also gave a normalized growth (S. cerevisiae deletion strains, locus YGR092W, strain DBF2, hits give low values) of 0.993, a normalized growth [2] of 0.874 and a normalized growth [3] of 1.06. The normalized growth (S. cerevisiae deletion strains, locus YHR082C, strain KSP1, hits give low values) was 1.12, the normalized growth (S. cerevisiae deletion strains, locus YHR205W, strain SCH9, hits give low values) was 1.01 and the normalized growth (S. cerevisiae deletion strains, locus YIL147C, strain SLN1, hits give low values) was 0.996. The normalized growth [4] was 1.01, the normalized growth (S. cerevisiae deletion strains, locus YJL128C, strain PBS2, hits give low values) was 0.93 and the normalized growth (S. cerevisiae deletion strains, locus YJL157C, strain FAR1, hits give low values) was 1.01. For the same molecule, the normalized growth (S. cerevisiae deletion strains, locus YJR016C, strain ILV3, hits give low values) was 0.993, the normalized growth (S. cerevisiae deletion strains, locus YJR066W, strain TOR1 (second series), hits give low values) was 1.01 and the normalized growth [5] was 1.02. For the same molecule, the normalized growth (S. cerevisiae deletion strains, locus YKL048C, strain ELM1, hits give low values) was 0.988, the normalized growth (S. cerevisiae deletion strains, locus YKL067W, strain YNK1, hits give low values) was 0.981 and the normalized growth (S. cerevisiae deletion strains, locus YKL101W, strain HSL1, hits give low values) was 0.986. For the same molecule, the normalized growth (S. cerevisiae deletion strains, locus YKL193C, strain SDS22, hits give low values) was 0.979, the normalized growth (S. cerevisiae deletion strains, locus YKL203C, strain TOR2, hits give low values) was 1.11 and the normalized growth [6] was 1.02. It also gave a normalized growth (S. cerevisiae deletion strains, locus YLR133W, strain CKI1, hits give low values) of 1.01, a normalized growth (S. cerevisiae deletion strains, locus YLR403W, strain SFP1, hits give low values) of 1.05 and a normalized growth (S. cerevisiae deletion strains, locus YML070W, strain DAK1, hits give low values) of 1.01. The normalized growth (S. cerevisiae deletion strains, locus YMR001C, strain CDC5, hits give low values) was 1, the normalized growth (S. cerevisiae deletion strains, locus YMR205C, strain PFK2 (second series), hits give low values) was 0.994 and the normalized growth (S. cerevisiae deletion strains, locus YMR277W, strain FCP1, hits give low values) was 0.995. It also gave a normalized growth (S. cerevisiae deletion strains, locus YNL006W, strain LST8, hits give low values) of 0.988, a normalized growth (S. cerevisiae deletion strains, locus YNL020C, strain ARK1, hits give low values) of 1.03 and a normalized growth (S. cerevisiae deletion strains, locus YNL161W, strain CBK1, hits give low values) of 0.981. The normalized growth [7] was 1.08, the normalized growth (S. cerevisiae deletion strains, locus YNL207W, strain RIO2, hits give low values) was 0.984 and the normalized growth (S. cerevisiae deletion strains, locus YNL222W, strain SSU72, hits give low values) was 0.979. The normalized growth (S. cerevisiae deletion strains, locus YNL307C, strain MCK1 (second series), hits give low values) was 1.02, the normalized growth (S. cerevisiae deletion strains, locus YOL078W, strain AVO1, hits give low values) was 0.978 and the normalized growth (S. cerevisiae deletion strains, locus YOL136C, strain PFK27, hits give low values) was 1.02. It also gave a normalized growth (S. cerevisiae deletion strains, locus YOR061W, strain CKA2, hits give low values) of 0.995, a normalized growth (S. cerevisiae deletion strains, locus YOR119C, strain RIO1, hits give low values) of 1.04 and a normalized growth [8] of 1.03. It also gave a normalized growth (S. cerevisiae deletion strains, locus YOR329C, strain SCD5, hits give low values) of 0.991, a normalized growth (S. cerevisiae deletion strains, locus YPL031C, strain PHO85, hits give low values) of 0.998 and a normalized growth (S. cerevisiae deletion strains, locus YPL153C, strain RAD53, hits give low values) of 0.988. The normalized growth (S. cerevisiae deletion strains, locus YPL204W, strain HRR25, hits give low values) was 1, the normalized growth (S. cerevisiae deletion strains, locus YPL209C, strain IPL1, hits give low values) was 0.984 and the normalized growth [9] was 0.995. For the same molecule, the normalized growth (S. cerevisiae deletion strains, locus YPR025C, strain CCL1, hits give low values) was 0.985, the normalized growth (S. cerevisiae deletion strains, locus YPR106W, strain ISR1, hits give low values) was 0.994 and the normalized growth (S. cerevisiae deletion strains, locus YPR111W, strain DBF20, hits give low values) was 0.978. The normalized growth (S. cerevisiae deletion strains, strain NNK1, hits give low values) was 0.995 and the normalized growth (S. cerevisiae deletion strains, strain TSCII, hits give low values) was 1.01.

From PubChem BioAssay AID1159580 (chemical genetic matrix, 2015)
